# High-throughput results from PubChem.
# BJeLR viability: lowers viability of BJeLR cells; BJeLR fibroblasts viability, CellTiterGlo ATP luminescence, 48 h; HRASV12, hTERT and SV40 LT/ST transformed; viability loss activity score, % (concentration not given with the values); actives 0.64% (n = 30,000); AID 2275; in the data active means viability loss activity score above about 50%; inconclusive means no clear call, values can overlap the other calls; inactive means below about 35%;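 further: higher score means fewer live cells and less ATP luminescence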
# Hedgehog inh: Sonic Hedgehog pathway inhibition | Shh-LIGHT2 Gli-luciferase reporter, 30 h | inhibition, % (concentration not given with the values) | actives 2.1% (n = 22,000) | AID 2313;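 active means mean inhibition across valid replicates above about 65%, limit read from the data; inconclusive means mean under the limit, yet half or more replicates past it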;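 further: pathway switched on by Shh-conditioned medium diluted 1 in 25 in low serum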
# * hit, by the source's call; ? = inconclusive; . = no result given; ! = repeats disagree. Many of the other results were omitted from the sample, so hits are more common in it than they were.
SMILES,BJeLR viability,Hedgehog inh
C=CC1(C)C=C2CCC3C(C)(C)C(O[C@@H]4O[C@@H](CO)[C@H](O)[C@H]4O)CCC3(C)C2CC1O[C@@H]1O[C@H](CO)[C@@H](O)[C@H](O)[C@H]1O (stereo not given in full),.,99.5*
C=CCn1c(=S)sc2c(Sc3nnc(-c4ccco4)o3)ncnc21,63.1*,73.0*
C=C(CO)C(=O)O[C@H]1C[C@@]23O[C@@H]2CC/C(=C/[C@H]2OC(=O)C(=C)[C@H]12)CO[C@@H]3O,-2.0,-27.7
C[C@]12CCC3c4ccc(O)cc4CCC3C1CC[C@@H]2O (stereo not given in full),-3.8,73.7*
COc1ccc(C)cc1N(C)C(=O)c1nn(C)c2c1COc1ccccc1-2,-2.4,.
CS(=O)(=O)Nc1cc(-c2nnc(Nc3ccccc3)c3ccccc23)ccc1N1CCOCC1,-5.8,.
C[C@H]1CN([C@@H](C)CO)C(=O)c2cccc(NS(=O)(=O)c3ccc(F)cc3)c2O[C@@H]1CN(C)S(=O)(=O)c1ccc(Cl)cc1,-1.2,30.9
COc1cccc(CC(=O)NC2CCN(c3ncc(C(F)(F)F)cc3Cl)CC2)c1,-2.5,.
CCN(CC)c1ccc(/C=C2\CCc3ccccc3C2=O)cc1,40.7,.
COC(=O)CCn1c(=O)c2cccn2c2ccccc21,-1.3,.
C/C=C(/C)C(=O)O[C@H]1CC(C)(C)C[C@H]2C3=CCC4[C@@]5(C)CC[C@H](O[C@@H]6O[C@H](C(=O)O)[C@@H](O[C@@H]7O[C@H](CO)[C@H](O)[C@H](O)[C@H]7O[C@@H]7O[C@H](CO)[C@@H](O)[C@H](O)[C@H]7O)[C@H](O)[C@H]6O[C@@H]6O[C@@H](C)[C@H](O)[C@@H](O)[C@H]6O)C(C)(C)C5CC[C@@]4(C)[C@]3(C)C[C@@H](O)[C@@]12CO (stereo not given in full),127.1*,99.4*
C[C@@H]1C[C@@H]2O[C@H]2/C=C/C=C\C(=O)Cc2c(Cl)c(O)cc(O)c2C(=O)O1,81.0*,42.6
CCc1ccc(Nc2nc(-c3cc4ccccc4oc3=O)cs2)cc1,9.8,.
C=C(C)C(=O)O[C@H]1C[C@@]2(C)OC(=CC2=O)/C(COC(C)=O)=C\[C@H]2OC(=O)C(=C)C12 (stereo not given in full),61.3*,?
CCCOc1cc(C(N)=O)ccc1OC,0.2,.
Cc1ccc(C)c(N2CCN(C(=O)C3CCCN3S(=O)(=O)c3cccc4nsnc34)CC2)c1 (stereo not given),-1.2,.
CC(=O)OC1COC(OC2C(O)C(C)OC(OC3C(OC4CCC5(C)C(CCC6(C)C5CC=C5C7CC(C)(C)CCC7(C(=O)O)CCC56C)C4(C)CO)OCC(O)C3O)C2O)C(O)C1OC(C)=O (stereo not given),4.8,98.1*
Cc1ccc2nsnc2c1NC(=O)CC12CC3CC(CC(C3)C1)C2,7.0,.
CSc1sc(C#N)c2c1C(=O)CC(c1ccccc1)C2 (stereo not given),0.2,86.5*
COc1cc(CC(CO)C(CO)Cc2cc(OC)c(O)c(-c3cc(CC(CO)C(CO)Cc4ccc(O)c(OC)c4)cc(OC)c3O)c2)ccc1O (stereo not given),.,8.9
CSc1nsc(SCc2ccc(C(=O)Nc3ccc(Cl)cc3)cc2)n1,6.4,.
C=CCOC(Cn1ccnc1)c1ccc(Cl)cc1Cl (stereo not given),0.3,36.1
COc1ccc(S(=O)(=O)Nc2cccc3c2O[C@@H](CN(C)Cc2ccc(Cl)c(Cl)c2)[C@@H](C)CN([C@H](C)CO)C3=O)cc1,3.2,114.9*
C[C@H](CO)N1C[C@H](C)[C@H](CN(C)Cc2ccc(Cl)c(Cl)c2)Oc2c(NS(=O)(=O)c3cccs3)cccc2C1=O,0.3,98.4*
CCCCCCCC/C=C\CCCCCCCc1cccc(O)c1C(=O)O,-2.9,66.0*
SMILES,BJeLR viability,Hedgehog inh
CCc1ccc(/C=C2\NC(=S)N(C3CCCCC3)C2=O)cc1,-1.8,.
O=C(COc1ccc(Cl)cc1)NCc1ccc2[nH]c3c(c2c1)CCCC3,-6.0,.
CCc1ccccc1N(CC)C(=O)c1cc2c(s1)-c1c(C)cccc1OC2,1.0,.
CC1CC(=O)[C@]2(C)CC[C@]3(C)C(C(=O)C(O)C4[C@@]5(C)CC[C@H](O)C(C)(C(=O)O)C5CC[C@]43C)C2C1C (stereo not given in full),105.7*,81.5*
CC1(c2cccs2)CC(c2cccs2)=Nc2ccccc2N1 (stereo not given),2.1,.
O=C(c1ccc(NC2=NC3CS(=O)(=O)CC3S2)cc1)N1CCCCC1 (stereo not given),-3.2,.
C[C@H](CO)N1C[C@H](C)[C@@H](CN(C)S(=O)(=O)c2ccc(Cl)cc2)Oc2c(NS(=O)(=O)c3cccs3)cccc2C1=O,0.0,-8.5
COc1cc(CC(C)C(C)Cc2ccc(O)c(OC)c2)ccc1O (stereo not given),117.7*,-59.3
CC(Oc1ccc(Br)cc1)C(=O)NN (stereo not given),1.4,.
CC(=O)OC(C[C@@]1(C)[C@H](C)[C@H](OC(C)=O)C[C@@]23COC(=O)C2=CCC[C@@H]31)c1ccoc1 (stereo not given in full),.,39.4
COc1ccc2cc3cc(C(=O)N(C)c4cccc(C(F)(F)F)c4)oc3nc2c1,8.4,.
COc1cc2c(c(OC)c1OC)-c1cc3c(cc1C[C@H]1C(=O)OC[C@@H]1C2)OCO3,41.9,9.9
CCN(CC)C(=S)Nc1ccsc1C(=O)OC,-0.5,.
CC1OC(OC2C(C(=O)O)OC(O[C@H]3CC[C@@]4(C)C(CC[C@]5(C)C4CC=C4C6CC(C)(C)CC[C@]6(C(=O)OC6OC(CO)C(O)C(O)C6O)CC[C@]45C)C3(C)C)C(O)C2O)C(OC2OCC(O)C(O)C2O)C(O)C1O (stereo not given in full),-1.9,0.7
Cc1cc(C(=O)Nc2cccc3c2O[C@@H](CN(C)S(=O)(=O)c2ccc(Cl)cc2)[C@H](C)CN([C@H](C)CO)C3=O)n(C)n1,-1.2,-13.5
CCN(CC)C(=O)Cn1cc(SCC(N)=O)c2ccccc21,1.7,.
Cc1n[nH]c(C)c1S(=O)(=O)N1CCC2(CC1)OCCO2,-5.7,.
COc1ccc(-n2ncc3c(NCCc4ccccc4)ncnc32)cc1,5.2,.
COc1ccc(S(=O)(=O)Nc2cccc3c2O[C@H](CN(C)Cc2ccc(Cl)c(Cl)c2)[C@H](C)CN([C@@H](C)CO)C3=O)cc1,6.0,52.7
C[C@]12CCC3c4ccc(O)cc4CCC3C1C[C@@H](O)[C@@H]2O (stereo not given in full),4.0,?
COc1ccc(-c2cn3c4ccccc4n(N)c3n2)cc1OC,2.5,.
C=CCn1c(=S)sc2c(SCC(N)=O)ncnc21,7.0,.
COc1ccc(NC(=O)CCCOc2ccccc2)cc1,0.9,.
CCOc1ccc(C(=O)Nc2ccc(NC(=O)c3ccccc3)c(C)c2)cc1Br,3.7,95.7*
S=C(Nc1ccccc1Cl)N(CCN1CCCCCC1)Cc1cccs1,-5.1,.
SMILES,BJeLR viability,Hedgehog inh
CC(O)(C(=O)Nc1ccc(S(=O)(=O)c2ccccc2)cc1)C(F)(F)F (stereo not given),7.3,-69.0
Cn1cccc1/C=C1\CCc2ccccc2C1=O,73.3*,.
COC(=O)COc1ccc2c(c1)C(=NO)c1cc(OCC(=O)OC)ccc1-2,-8.0,.
Cc1ccc(S(=O)(=O)N2Cc3ccccc3CC2C(=O)Nc2cccc3ccccc23)cc1 (stereo not given),-0.1,.
C[C@@H]1CN([C@H](C)CO)C(=O)c2cccc(NC(=O)C3CC3)c2O[C@@H]1CN(C)Cc1ccc(Cl)c(Cl)c1,5.2,78.4*
COc1cc([C@@H]2c3cc4c(cc3[C@H](O)[C@H]3COC(=O)[C@H]23)OCO4)cc(OC)c1OC,54.2*,91.1*
C[C@@H]1O[C@@H](O[C@@H]2CC[C@@]3(C)C(CC[C@]4(C)C3CC=C3[C@@H]5CC(C)(C)CC[C@]5(C(=O)O[C@@H]5O[C@H](CO)[C@@H](O)[C@H](O)[C@H]5O)CC[C@]34C)[C@]2(C)CO)[C@H](O)[C@H](O[C@@H]2OC[C@@H](O)[C@H](O)[C@H]2O)[C@H]1O (stereo not given in full),-5.5,-25.2
C[C@H](CO)N1C[C@H](C)[C@H](CN(C)S(=O)(=O)c2ccc(Cl)cc2)Oc2c(NS(=O)(=O)c3cccs3)cccc2C1=O,1.1,77.0*
S=c1[nH]nc(-c2ccccc2)n1/N=C\c1cccs1,-0.7,.
CC(C)(C)C1CC=C2[C@H](C1)[C@@H](c1ccsc1)C(C#N)=C(N)C2(C#N)C#N (stereo not given in full),4.4,1.1
Clc1ccc(COC(Cn2ccnc2)c2ccc(Cl)cc2Cl)c(Cl)c1 (stereo not given),1.8,64.5*!
CC1=C(C#N)C(c2ccccc2)C2=C(CC(c3ccccc3)CC2=O)N1 (stereo not given),3.7,.
